Many of the other results were omitted from the sample, so hits are more common in it than they were.
Dicer inh – inhibitors of Dicer pre-microRNA processing, primary screen, biochemical, cat-ELCCA, chemiluminescence | cat-ELCCA pre-miR-21 Dicer processing; active compounds read high | z-score at 25 µM | actives 6% (n = 47,000); in the data active = z-score above about 3, passing the limit was not always enough;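 also: plate controls were vehicle for no effect and no enzyme for full effect; higher signal means more uncleaved substrate so more Dicer inhibition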
* hit, by the source's call.

SMILES	Dicer inh
CCOC(=O)C(NC(=O)CC)(Nc1ccc(C)c(C)c1)C(F)(F)F (stereo not given)	0.24
S=c1[nH]nc(Nc2ccc(Br)cc2Cl)s1	1.1
O=C(c1ccc(Cl)cc1)c1coc2c1cc(O)c1ccccc12	-1.2
CCCNC(=O)c1nn2c(c1Br)NC(c1cccs1)CC2C(F)(F)F (stereo not given)	-0.29
CC(=O)N1N=C(c2c(-c3ccccc3)c3cc(Cl)ccc3[nH]c2=O)CC1c1ccco1 (stereo not given)	2.2
COc1ccccc1-n1cnc2cc(NCc3ccncc3)ccc21	5.3*
COCCCNC(=O)Cn1cnc2c1c(=O)n(C)c(=O)n2C	1.6
O=C(Nc1ccc(F)cc1F)c1cccs1	6.4*
CC1N=C(SCc2c(F)cccc2Cl)N2C(C)N=C(SCc3c(F)cccc3Cl)N12 (stereo not given)	-0.41
O=C1SC(c2ccccc2)=N/C1=C/c1ccc(C(F)(F)F)cc1	-1.4
COC(=O)C(O)(c1ccc(N(C)C(=O)Nc2ccc(F)c(Cl)c2)cc1)C(F)(F)F (stereo not given)	0.05
N=C(N)SCc1cccc(Cl)c1	1.3
CCOC(=O)CCCN1C(=O)c2cccc3cccc(c23)C1=O	5.3*
COc1cccc(C(c2c[nH]c3ccccc23)c2c[nH]c3ccccc23)c1	0.33
COc1ccc(OC)c(C(=O)CC2(O)C(=O)N(C(C)C)c3ccccc32)c1 (stereo not given)	0.57
COC(=O)c1ccccc1NC1SC(=O)N(c2ccccc2)C1=O (stereo not given)	0.52
COc1ccc(-c2cn3ccccc3n2)cc1Br	1.1
COc1ccc(Cc2nnc(Nc3ccc(C)cc3)o2)cc1OC	1.6
O=c1oc(Nc2ccccc2)nc2ccccc12	3.6*
C(=C\c1nnnn1-c1ccccc1)/NCc1ccccc1	-0.29
O=[N+]([O-])c1cc(C(F)(F)F)c(N2CCCCC2)cc1N1CCCCC1	21
CN/N=C/c1ncc(C(F)(F)F)cc1Cl	1.4
O=C(O)Cc1nc2ccc(Cl)cc2[nH]1	-0.26
c1ccc(-c2ccc(-c3nc(-c4cccnc4)no3)cc2)cc1	3.2*
COc1ccc(O)c(C2=NN3C(C2)c2ccccc2OC3c2ccc(OC)c(O)c2)c1 (stereo not given)	1
SMILES	Dicer inh
Nc1ccc(-c2nc3c(ccc4ccccc43)[nH]2)cc1	23*
O=c1[nH]cnc2cc(-c3ccc(F)cc3)sc12	-2.4
O=[N+]([O-])c1ccc2nc(SCc3c(Cl)cccc3Cl)sc2c1	0.05
CCN1/C(=C(/O)c2ccccc2)C(=O)c2ccccc2S1(=O)=O	0.47
O=C(Nc1ccc(F)c(Cl)c1)c1cc2nc(-c3ccco3)cc(C(F)(F)F)n2n1	-0.06
O=C(O)c1ccc2c(=O)n(-c3ccccc3)c(=O)[nH]c2c1	-0.81
Cc1n(CC(=O)c2ccc(C(C)(C)C)cc2)c2ccccc2[n+]1C	4.9*
Cc1nn(-c2ccccc2)c2nc(-c3ccco3)cc(C(F)(F)F)c12	0.61
Cc1ccc(S(=O)(=O)N2CCCN(S(=O)(=O)c3ccc(C)cc3C)CC2)c(C)c1	-0.03
CN(C)CCCNc1sc(-c2ccccn2)c([N+](=O)[O-])c1[N+](=O)[O-]	0.03
Cc1cccnc1Nc1nc(-c2cccnc2)cs1	1.2
Cc1ccc(C(=O)CSc2nc3ccccc3c(=O)[nH]2)cc1C	-0.87
Cc1ccc2c(=O)c(CN3CCCCC3C)c(C)[nH]c2c1C (stereo not given)	1.1
CCCCSc1nnc2c(n1)OC(C)=Nc1ccccc1-2	3.2*
O=C(O)CCC(=O)N1CCCc2ccccc21	2.3
Cc1cc(C)c(C#N)c(Nc2ccc(F)cc2)n1	-0.61
O=C(Nc1ccc(Br)cn1)c1cc2n(n1)C(C(F)(F)F)CC(c1ccccc1)N2 (stereo not given)	2.6
O=C(O)C1CC(=O)N(Cc2ccc(F)cc2)C1 (stereo not given)	0.24
COc1ccc(-c2nn3c(-c4ccccc4)nnc3s2)cc1	-0.84
O=C1NCCCCC1NS(=O)(=O)c1ccc(-c2ccccn2)s1 (stereo not given)	-0.57
CCOC(=O)C(C)Oc1cc(OC(C)C(=O)OCC)c2c(=O)cc(-c3ccccc3)oc2c1 (stereo not given)	4.1*
O=C1N2CN(CCO)CN3C(=O)N4CN(CCO)CN1C4C23 (stereo not given)	-0.36
CCCn1c(=O)c(/C(N)=N/OC(=O)Nc2ccc(OC(F)(F)F)cc2)nn(-c2ccccc2)c1=O	-0.85
O=C(Nc1ccc2ccccc2n1)c1c(Cl)cccc1Cl	1.7
COc1ccccc1-c1nnc(SCC(=O)c2ccccc2)o1	20
SMILES	Dicer inh
COC(=O)CSC1CS(=O)(=O)c2cc([N+](=O)[O-])ccc21 (stereo not given)	-1.1
CC(=O)Nc1scc(C)c1-c1nc2ccccc2s1	-0.01
CC1C(c2ccccc2)OCCN1C(=O)CCC(=O)N1CCOC(c2ccccc2)C1C (stereo not given)	5.6*
COc1ccc(Cl)cc1-c1nc2ccc(OC(C)=O)cc2c(=O)o1	-1.1
COCc1cc(C)nc2sc(C(=O)OC)c(N)c12	1
CCOc1ccc2c(c1)-c1c(sn(-c3ccc(OC)cc3)c1=S)C(C)(C)N2	6.7*
COc1ccc(S(=O)(=O)Nc2ccc3oc4c(c3c2)CCCC4)cc1	1.4
O=C1CC(c2ccccc2)CC2=C1C(c1ccsc1)Nc1ccccc1N2 (stereo not given)	2.4
COc1ccc(Cl)cc1NS(=O)(=O)c1ccc(F)cc1	1.6
Cc1ccc(Cl)cc1N1C(=O)c2ccncc2C1=O	3.4*
CCN(CC)C(=O)Oc1ccc2c(C(F)(F)F)cc(=O)oc2c1	5.3
COC(=O)c1sccc1NNS(=O)(=O)c1ccccc1	0.65
Cn1nnnc1SCCNCc1cccc(OCc2ccccc2Cl)c1	0.08
NC(=O)C1CCN(C(=O)CCC(=O)O)CC1	3.5*
COC(=O)c1csc(S(=O)(=O)NC2CCCCNC2=O)c1OC (stereo not given)	4*
CCOC(=O)C1=C(C)Nc2nnnn2C1c1ccccc1Cl (stereo not given)	0.19
Nc1cc(C(F)(F)F)ccc1Oc1ccc(Cl)cc1Cl	-1.9
S=C(NNC(=S)Nc1ccccc1)Nc1ccccc1	14*
COc1ccc2oc(C(=O)c3ccc(Cl)cc3)c(N)c2c1	10
O=C(CSC(=S)N1CCOCC1)c1ccc(Cl)cc1	-1.3
CC(C)(Oc1ccc(C#N)cc1)C(=O)O	-1.1
O=C1c2ccccc2NC(c2ccccc2O)N1c1ccc(F)cc1 (stereo not given)	-0.68
Cn1c2c(c(=O)[nH]c1=O)C(c1ccc(Cl)cc1)C1=C(N2)c2ccccc2C1=O (stereo not given)	2.7
CCOC(=O)c1nnn(Cc2ccccc2)c1N	1.7
CN1C(=O)CC(NCc2ccc3c(c2)OCO3)C1=O (stereo not given)	-0.41
O=C1Nc2ccccc2/C1=C/c1ccc(N2CCOCC2)nc1	0.63
O=C(NCCN1CCOCC1)c1cc2nc(-c3ccc(Br)cc3)cc(C(F)(F)F)n2n1	1.3
CSc1scc(NC(=O)Nc2ccc(OC(F)(F)F)cc2)c1S(=O)(=O)C(C)C	0.88
O=C(Cc1cccs1)N1c2ccccc2Sc2ccccc21	0.57
